Source: PubChem BioAssay (NCI)
This is part of a sample that, as a whole, favours compounds with a hit. Of some 83,000 tested, about 20% had one in any assay.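 How to read the values: 0–100, growth inhibition (40 = 60% inhibited); 0, no net growth; -100 to 0, cell death (-40 = 40% of starting cells died; -100 = all dead).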 Active and inactive are the calls of the source. The calls were made as follows: active = growth percent below 10; inactive = the rest.

Experiments:
Assay in all cases: NCI-60 one-dose screen, 48 h (100 = growth as untreated, 0 = no growth, -100 = all killed)
Settings in all cases: 10 µM unless noted
[1] = tested on: T-47D breast
[2] = tested on: BT-549 breast
[3] = tested on: MDA-MB-435 melanoma
[4] = tested on: SW-620 colon
[5] = tested on: HCT-116 colon
[6] = tested on: HCC-2998 colon
[7] = tested on: KM12 colon
[8] = tested on: MDA-MB-468 breast
[9] = tested on: MCF7 breast

Measured: growth

CC12CC[C@@H]3[C@]4(C)COC(c5cn[nH]c5-c5cccc(Br)c5)O[C@@H]4CC[C@@]3(C)[C@@H]1CC(C1=CCOC1=O)O2 (stereo partly specified)
inactive: [1] 17.7% | [3] 36.1% | [4] 48.5% | [5] 15.3% | [6] 35.6% | [7] 13.5% | [8] 17.4%
active: [2] -3.03%

COc1c(F)ccc(C(=O)Nc2ccc3nc(NC(=O)C4CCCN(S(=O)(=O)c5ccc(Cl)cc5)C4)sc3c2)c1F (stereo unspecified)
inactive: [1] 52.6% | [2] 62.4% | [3] 101% | [4] 97.2% | [5] 65.3% | [6] 103% | [7] 78.7% | [8] 80.2%

Cn1cc(-c2cc(N)n3nc(-c4c[nH]c5ccccc45)cc3n2)c2cc(Br)cnc21
active: [1] -56% | [2] -87.8% | [3] -79.3% | [4] -69.1% | [5] -90.7% | [6] -94.3% | [7] -60.9% | [8] -88.5%

COc1ccc(-c2ccnc(SCc3cc4ccccc4[nH]c3=O)n2)cc1
inactive: [1] 70.2% | [2] 29.7% | [4] 35.1% | [5] 31% | [6] 59.6% | [7] 57.3%
active: [3] 1.7% | [8] 6.26%

CCCCSc1nc(Nc2ccc(S(N)(=O)=O)cc2)c(C#N)c(-c2ccc(Cl)cc2)n1
inactive: [1] 75.5% | [2] 96.1% | [3] 56.2% | [4] 37.3% | [6] 64% | [7] 74.7% | [8] 76%
active: [5] 1.12%

Cc1sc2c(c1C)C(c1ccc(Cl)cc1)=N[C@@H](CC(=O)NCCCCCNC(=O)COc1ccc(C3CCC(=O)NC3=O)cc1)c1nnc(C)n1-2 (stereo partly specified)
active: [1] -10.6% | [2] -0.134% | [6] -10.8% | [8] -20.8%
inactive: [3] 20.3% | [4] 23.1% | [5] 20% | [7] 13.9%

O=C(N1c2ccccc2Sc2ccccc21)n1ccc2cccnc21
inactive: [1] 27.7% | [2] 60.2% | [3] 19.7% | [4] 58.4% | [5] 34.9% | [6] 85.1% | [7] 49.2% | [8] 51.8%

CCOC(=O)c1ccc(Nc2nc(NN)nc(-c3ccc(F)cc3)c2C#N)cc1
inactive: [1] 94.7% | [2] 111% | [3] 111% | [4] 111% | [5] 102% | [6] 105% | [7] 109% | [8] 119%

COc1ccc(-c2nc3cc(C)ccc3n2CC(=O)N=Nc2c(O)[nH]c3ccc(Cl)cc23)cc1
inactive: [4] 12.4%
active: [1] 2.44% | [2] -43.7% | [3] -7.28% | [5] -65.4% | [6] -1.72% | [7] 9.61% | [8] -42.6%

C=C1CC[C@@H]2[C@]3(C)COC(c4cn[nH]c4-c4cccc(Cl)c4)O[C@@H]3CC[C@@]2(C)[C@@H]1C/C=C1/C(=O)OCC1O (stereo partly specified)
active: [1] -2.68% | [2] -92.4% | [3] -32.5% | [4] -57.6% | [5] -91.6% | [6] -91.2% | [7] -25.2% | [8] -84.3%

O=c1oc2ccc(Br)cc2cc1C1=CSc2nc3sc4c(c3c(=O)n2N=C1)CCCC4
inactive: [1] 76.9% | [2] 95.4% | [3] 95.1% | [4] 108% | [5] 96.4% | [6] 125% | [7] 97.6% | [8] 104%

COc1ccc(-c2ccnc(SCc3cc4cc(OC)ccc4[nH]c3=O)n2)cc1
active: [1] 2.83% | [2] -3.12% | [3] 1.18% | [8] -26.3%
inactive: [4] 22.2% | [5] 11% | [6] 35% | [7] 24.2%

COc1cccc(/C=C/c2nc3ccccc3c(=O)n2CC(=O)Nc2ccc(Cl)cc2)c1
inactive: [2] 86.8% | [3] 95.4% | [4] 68.1% | [5] 38.4% | [6] 91% | [7] 77.8% | [8] 108%
active: [1] 6.29%

Brc1ccc(N/N=C/c2c[nH]c3ccc(Br)cc23)nc1
active: [1] 1.46% | [2] -22.6% | [3] -25% | [4] -71.3% | [5] -72.9% | [6] -94% | [7] -57% | [8] -63.5%

O=C(Cn1c(/C=C/c2ccccc2)nc2ccccc2c1=O)Nc1ccccc1
active: [1] -11.3%
inactive: [2] 91.3% | [3] 105% | [4] 75.9% | [5] 44.6% | [6] 95.2% | [7] 101% | [8] 61.8%

CC(=O)c1cccc(NC(=O)CCC(=O)NS(=O)(=O)c2ccc(C)cc2)c1
inactive: [1] 106% | [2] 107% | [3] 112% | [4] 111% | [5] 101% | [6] 117% | [7] 104% | [8] 122%

CC(=O)c1cc(C(=O)c2ccccc2)n2c1ccc1ccccc12
inactive: [1] 83.5% | [2] 73% | [3] 108% | [4] 99.3% | [5] 82.4% | [6] 121% | [7] 83.1% | [8] 93.9%

CCCn1cc(-c2nc(Nc3ccc(C(=O)NCCCCNc4cccc5c4C(=O)N(C4CCC(=O)NC4=O)C5=O)cc3)nc3[nH]ccc23)cn1 (stereo unspecified)
inactive: [3] 34.2% | [5] 72.3%
active: [1] -11% | [2] -36.1% | [4] 9.12% | [6] 5.84% | [7] 6.05% | [8] -36.3%

COc1ccc2c(c1)c(-c1cc3nc(-c4cn(C)c5ncccc45)cc(N)n3n1)cn2C
active: [1] -48.5% | [2] -84.7% | [3] -62.4% | [4] -70.4% | [5] -89% | [6] -100% | [7] -69.3% | [8] -89.6%

COc1c(F)ccc(C(=O)Nc2ccc3nc(NC(=O)C4CCCN(S(=O)(=O)c5cccc(Cl)c5)C4)sc3c2)c1F (stereo unspecified)
inactive: [1] 53.1% | [2] 76% | [3] 90.9% | [4] 98.6% | [5] 64.4% | [6] 102% | [7] 82.2% | [8] 88.8%

Cn1cc(-c2cc3nc(-c4cn(C)c5ncccc45)cc(N)n3n2)c2ccccc21
active: [2] -34.7% | [5] -20% | [6] 5.15% | [8] -24.7%
inactive: [1] 35.1% | [3] 29.7% | [4] 20.2% | [7] 36.2%

COc1ccc(/C=C/c2nc3ccccc3c(=O)n2CC(=O)Nc2ccc(OC)cc2)cc1
inactive: [1] 66.4% | [2] 72.5% | [3] 96.4% | [4] 84.4% | [5] 32.1% | [6] 95.6% | [7] 79.6% | [8] 91.1%

CCOC(=O)c1ccc(Nc2nc(NN)nc(-c3ccc(OC)cc3)c2C#N)cc1
inactive: [1] 84.9% | [2] 116% | [3] 62.6% | [4] 104% | [5] 101% | [6] 81% | [7] 93.9% | [8] 119%

O=c1[nH]c(=O)c2c(-c3cc4ccccc4oc3=O)ccnc2[nH]1
inactive: [1] 74.2% | [2] 70.2% | [3] 101% | [4] 98.9% | [5] 88.3% | [6] 98.8% | [7] 95.4% | [8] 57.9%

CC(=O)Nc1ccc(-n2cnc3cc(-c4ccc(O)cc4)ccc32)cc1C(F)(F)F
inactive: [1] 20.5% | [2] 32.5% | [9] 18.4% | [5] 31% | [6] 33.9%
active: [3] 3.5% | [7] 3.46%

COc1ccc2c(c1)c(/C=N/Nc1ccc3ccccc3n1)cn2C
inactive: [2] 51.4% | [3] 11.2%
active: [1] 3.98% | [4] -67.3% | [5] -99.5% | [6] -59.6% | [7] -66.5% | [8] -41.6%

COc1c(F)ccc(C(=O)Nc2ccc3nc(NC(=O)C4CCCN(S(=O)(=O)c5cccc(Br)c5)C4)sc3c2)c1F (stereo unspecified)
inactive: [1] 60.9% | [2] 74.5% | [3] 90.7% | [4] 94.5% | [5] 67.9% | [6] 125% | [7] 78.7% | [8] 98.1%

Cn1cc(-c2cc3nc(-c4cn(C)c5ncccc45)cc(N)n3n2)c2cc(Cl)ccc21
active: [1] -70.9% | [2] -94.6% | [3] -81.1% | [4] -86.3% | [5] -94.4% | [6] -97.8% | [7] -37.2% | [8] -95.5%

CC(=O)Nc1ccc(-n2cnc3ccc(-c4ccc(O)cc4)cc32)cc1
inactive: [1] 47.9% | [2] 51.4% | [3] 44.7% | [9] 10.6% | [5] 20.2% | [6] 66.3% | [7] 17.8%

CC1=C(C(=O)OCc2ccccc2)C(c2ccc(-n3cncn3)cc2)n2c(nc3ccccc32)N1 (stereo unspecified)
inactive: [1] 65.1% | [2] 52.9% | [9] 13.1% | [5] 41.3% | [6] 75.4% | [7] 39.5%
active: [3] -12.5% | [8] -18.8%

O=C(CN1C(=O)/C(=C/c2ccccc2Cl)SC1=S)N1CCOCC1
active: [8] -2.81%
inactive: [1] 70.9% | [2] 119% | [3] 91.3% | [9] 49.6% | [5] 61.1% | [6] 124% | [7] 101%
